From PubChem BioAssay come the findings set out here.

Assay [1] in a line: viability loss in pontine glioma line – cell-based, SU-DIPG-XVII, MIPE5.0, CellTiter-Glo, qHTS, dose response (AID 1347060; cut-off not given, nearly all actives have AC50 up to about 26 µM). The note with it: CellTiter-Glo ATP luminescence. (In ATP-based viability assays light output follows the ATP content of the culture.)
The nature of assay [2]: viability loss in pontine glioma line – cell-based, SU-DIPG-XIII, MIPE4.0, CellTiter-Glo, qHTS, dose response (AID 1347061; cut-off not given, nearly all actives have AC50 up to about 37 µM;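 also: cells exposed to compound for 48 hours before readout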). The note with it: CellTiter-Glo ATP luminescence.
The nature of assay [3]: viability loss in pontine glioma line – cell-based, JHH-DIPG-1, MIPE4.0, CellTiter-Glo, qHTS, dose response (AID 1347062; cut-off not given, nearly all actives have AC50 up to about 27 µM). The note with it: JHH-DIPG-1 viability, CellTiter-Glo ATP luminescence.
A short description of assay [4]: viability loss in pontine glioma line – cell-based, SU-DIPG-IV, MIPE4.0, CellTiter-Glo, qHTS, dose response (AID 1347063; cut-off not given, nearly all actives have AC50 up to about 30 µM;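 also: compound exposure lasted 48 hours before the viability readout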). The note with it: CellTiter-Glo ATP luminescence.
The nature of assay [5]: growth inhibition of DIPG cells – cell-based, MIPE4.0 library, CellTiter-Glo luminescence, qHTS (AID 1347066; cut-off not given, nearly all actives have AC50 up to about 30 µM;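 also: cells exposed to compound for 48 hours before readout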). The note with it: SU-DIPG-VI viability, CellTiter-Glo ATP luminescence.
A short description of assay [6]: JHH-DIPG-1 glioma cell viability, MIPE5.0 library, CellTiter-Glo luminescence, qHTS (AID 1347067; cut-off not given, nearly all actives have AC50 up to about 26 µM;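 also: cells exposed to compound for 48 hours before readout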). The following applies: JHH-DIPG-1 glioma viability, CellTiter-Glo ATP luminescence.
The nature of assay [7]: growth inhibition of DIPG cells – cell-based, MIPE5.0 library, qHTS (AID 1347068; cut-off not given, nearly all actives have IC50 up to about 30 µM). The note with it: SU-DIPG-XXV viability. A general note: In qHTS, concentration-response curves come from the screen itself.
Assay [8] is described as follows: blockers of cellular phospholipid synthesis – cell-based, LOPAC library, screen 4, primary screen (AID 1347384). The following applies: animal cells, phospholipid biosynthesis inhibition screen; at 10 µM.
Assay [9] is described as follows: growth inhibition, single agent or in combination, cell-based, chromothripsis tumors, cisplatin or BGB combos (AID 1671449; in the data active = inhibition above about 80%;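 also: cells exposed for 96 hours; 0% = vehicle DMSO and 100% = killing by high DMSO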). The following applies: LFS_MB_P medulloblastoma cells.
The nature of assay [10]: growth inhibition, single agent and combos, cell-based, chromothripsis tumors, cisplatin or BGB combos (AID 1671450; in the data active = inhibition above about 80%;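 also: cells exposed to compound for four days; 0% = vehicle DMSO and 100% = cell killing by high DMSO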). The note with it: HDN33 neuroblastoma cells, stronger effect = higher value.
A short description of assay [11]: growth inhibition, single agents and combos, HTB85, cell-based, BGB or cisplatin IC20 combos, synergistic combos for chromothripsis tumors (AID 1671453; in the data active = inhibition above about 80%;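 also: cells exposed for 96 hours before readout; 0% = vehicle DMSO and 100% = high DMSO killing control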). The note with it: HTB85 osteosarcoma cells, drug combinations, stronger effect = higher value.
The nature of assay [12]: growth inhibition, MDA-MB-436, cell-based, BGB or cisplatin combos, synergistic combos for chromothripsis tumors (AID 1671458).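 Also: cells exposed for 96 hours; 0% = vehicle DMSO and 100% = killing by high DMSO.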 The following applies: MDA-MB-436 breast carcinoma growth inhibition, drug combinations, stronger effect = higher value.
Assay [13] is described as follows: BT084 cell growth, single and combined drugs, ICGC_MB145, cisplatin and BGB IC40 combos (AID 1671461; in the data active = inhibition above about 80%;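 also: cells exposed to drugs for 96 hours; 0% = vehicle DMSO and 100% = high DMSO full killing control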). The following applies: BT084 medulloblastoma cells, drug combinations, stronger effect = higher value.
Assay [14] is described as follows: RCMB18 cell growth, single agent and combined, cisplatin and BGB IC40 combos (AID 1671462; in the data active = inhibition above about 80%;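 also: cells exposed to compound for four days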). The note with it: RCMB18 medulloblastoma cells, stronger effect = higher value.
Assay [15] is described as follows: CRL1545 cell growth, single agent and combined, cisplatin and BGB IC20 combos (AID 1671464; in the data active = inhibition above about 80%;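 also: cells exposed to compound for 96 hours before readout; 0% = vehicle DMSO and 100% = high DMSO killing control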). The note with it: CRL1545 osteosarcoma cells, stronger effect = higher value.
The nature of assay [16]: P. berghei load reduction in hepatocytes – cell-based, HepG2, luciferase luminescence, HepG2 viability, primary screen (AID 624349; in the data active = parasite load remaining mostly below about 12%, no sharp cut-off; inactive = mostly above about 10%;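 also: 100% = mean of DMSO negative control wells on the same plate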). The note with it: P. berghei liver stage in HepG2, luciferase luminescence, concentration not given here; parasite load remaining: stronger effect = lower value; viability: measured here: HepG2 viability without parasites.
The test system of assay [17] is Hepatitis C virus NS3 helicase. Briefly: blockers of NS3h binding to ssDNA – biochemical, fluorescence polarization, LOPAC1280 library, primary screen (AID 687035; in the data active = inhibition above about 37%). The note with it: Purified HCV NS3 helicase, Cy5-dT15 ssDNA binding fluorescence polarization; stronger effect = higher value; concentration not given here. In general terms: Polarisation of emitted light reports the rotation of a fluorescent probe.

A short description of assay [18]: compounds altering Cy5-DNA-NS3h complex signal – biochemical, LOPAC1280, artefact control for HCV NS3 helicase inhibitor project (AID 687037). The note with it: Cy5-DNA-NS3h complex fluorescence interference counterscreen.
Assay [19] in a line: GFP-Q80 aggregate reduction, neuronal-like cells, cell-based, NGF-treated PC12, GFPQ80 (AID 1614).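 Also: lower means fewer inclusions and 0 means no inclusions at all.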 The note with it: PC12 NGF-treated GFP-polyQ80 inclusion reduction.
Assay [20] is described as follows: compounds altering circadian rhythm period length – cell-based, LOPAC library, luminescence reporter (AID 2774).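 Also: values are relative to mean of DMSO wells on each plate.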 The following applies: circadian reporter cells, at 7 µM, actives lie on both sides.
The mark [21] stands for this setting: measured here: with BGB IC20 combination, at 0.5 µM.
The mark [22] stands for this setting: measured here: with cisplatin IC20 combination, at 0.5 µM.

“And” between values parts separate entries of the source, which are not always exact repeats. Identical values can stand only once. Records with an inconclusive call do not appear. The source made the active and inactive calls. Unless noted, no rule for the calls is given here.

As for `CC(=O)OCC(CCn1cnc2cnc(N)nc21)COC(C)=O`, the call in assay [1], in assay [2], in assay [3], in assay [4], in assay [5] and in assay [6] was inactive. For the same compound, the compound was called inactive in assay [7] and in [8]. In addition, the inhibition in [9] (at 0.5 µM, stronger effect = higher value) is -15.4% (inactive); in assay [9] (measured here: combination with BGB IC20, at 0.005 µM), -4.33%; in assay [9] (measured here: combination with BGB IC40, at 0.005 µM), -16.3%; in assay [9] (measured here: combination with BGB IC40, at 0.05 µM) it was -21.9%; in assay [9] (measured here: combination with cisplatin, at 0.5 µM, stronger effect = higher value) it was -33%; in assay [9] (measured here: combination with cisplatin, at 5 µM, stronger effect = higher value), -20.4%. Besides, the inhibition in [10] (BGB combo, at 5 µM) is -6.25%; in assay [10] (at 0.5 µM), -3.67% (inactive); in assay [10] (cisplatin combo, at 5 µM), 8.87%; in assay [10] (setting [21]) it was -10.2%; in assay [10] (setting [22]), 4.72%; in assay [10] (single agent, at 5 µM), -14.6%. Moreover, the inhibition is -2.55% (inactive) in [11] (at 0.5 µM); -18% in [11] (measured here: with BGB IC20, at 0.5 µM); -24.7% in assay [11] (measured here: with BGB IC20, at 5 µM); 0.506% in assay [11] (measured here: with cisplatin IC20, at 0.5 µM); -48.5% in [11] (measured here: with cisplatin IC20, at 5 µM); -10% in [11] (single agent, at 5 µM). For the same compound, the inhibition in assay [12] (at 0.5 µM) was -18.3% (inactive); in assay [12] (measured here: BGB combination, at 0.5 µM) it was -5.73%; in assay [12] (measured here: BGB combination, at 5 µM) it was -13.3%; in [12] (measured here: cisplatin combination, at 0.5 µM), -45.7%; in assay [12] (measured here: cisplatin combination, at 5 µM) it was -24.3%; in [13] (at 0.5 µM), -39.8% (inactive). The inhibition is -22.3% in assay [13] (cisplatin combination, at 0.5 µM); -19.5% in assay [13] (cisplatin combination, at 5 µM); -14.8% in assay [13] (measured here: BGB IC40 combination 0.05 uM, at 0.05 µM); -21.3% in assay [13] (single agent, at 5 µM); -15.5% (inactive) in assay [14] (at 0.5 µM); -24.5% in assay [14] (cisplatin combo, at 5 µM). Also, the inhibition was -9.28% in assay [14] (measured here: BGB IC40 combination, at 0.05 µM); 3.82% in assay [14] (measured here: combination with cisplatin, at 0.5 µM); -35% in [14] (single agent, at 5 µM); -2.74% (inactive) in [15] (at 0.5 µM); 4.75% in [15] (setting [21]); -8.9% in [15] (setting [22]). The inhibition in assay [15] (single agent, at 0.05 µM) is -17%; in assay [15] (single agent, at 5 µM) it was 5.18%.

Take `COc1ccccc1OCCNCC(O)COc1cccc2[nH]c3ccccc3c12` (configuration not stated): the parasite load remaining in assay [16] was 91.3% (inactive) and 56.7% (inactive) and 56.6% (inactive). Further, the inhibition in assay [17] is -2% (inactive). Moreover, the fluorescence ratio (interference) in [18] was 1 (inactive). Further, the compound was called inactive in assay [3] and in assay [8].

Compound `O=C(O)c1cccnc1` showed an inclusion score in [19] of 2. Moreover, the outcome in [1], in assay [2], in assay [3], in assay [5], in assay [6] and in assay [7] was inactive.

As for `CCCc1cc(=O)[nH]c(=S)[nH]1`, in assay [19], the inclusion score was determined as 2. The outcome in assay [1], in assay [2], in [3], in [4] and in [5] was inactive.

Compound `CC(C)Cc1ccc(C(C)C(=O)O)cc1` (configuration not stated) yielded an inclusion score in assay [19] of 2. In addition, the period change in assay [20] is 0.16 h (inactive). Further, the inhibition in assay [17] is -2% (inactive). Further, in assay [18], the fluorescence ratio (interference) was 1 (inactive). The compound was classed as inactive in [1], in assay [2], in assay [3], in assay [4], in assay [5] and in assay [7]. The compound was classed as inactive in [8].

In assay [19], `CCCCNc1cc(C(=O)O)cc(S(N)(=O)=O)c1Oc1ccccc1` yielded an inclusion score of 2. In assay [20], the period change is 0.11 h (inactive). Moreover, the inhibition in assay [17] is -3% (inactive). The fluorescence ratio (interference) in assay [18] was 0.9 (inactive). In addition, the compound was classed as inactive in [1], in assay [2], in assay [3], in assay [4], in assay [5] and in assay [6]. Besides, the call in assay [7] and in assay [8] was inactive.

One may read the inhibition as the drop in the measured response relative to a control, in per cent.
